Assay results as given in PubChem BioAssay AID1159580 (chemical genetic matrix, 2015).
Several values for one entry are separate records, joined by “and”; a condition that tells them apart may be missing. Equal entries are not always repeated. In all, about 5,500 compounds went through this assay and about 2,000 (36%) were called active. Not shown: some 18% with an inconclusive outcome. No stated cut-off is given here; in the data, active means normalized growth mostly below about 0.91 (no sharp cut-off); inconclusive means no clear call, values can overlap the other calls; inactive means mostly above about 0.92. The list shows a part of the results.

Assay: chemical genetic growth profiling, strain panel (AID 1159580);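 further: tested at 20 µM; growth read once vehicle control cultures reached saturation at 30 °C; 1 = growth at the plate median or of vehicle wells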
Conditions: S. cerevisiae deletion strains, growth OD

Measured: normalized growth

C=C1c2c(Cl)ccc(O)c2C(O)=C2C(=O)[C@]3(O)C(O)=C(C(N)=O)C(=O)[C@@H](N(C)C)[C@@H]3[C@@H](O)[C@H]12
active: locus YER015W, strain faa2, stronger effect = lower value 0.912
inactive: locus YAL013W, strain DEP1, stronger effect = lower value 0.972 | locus YAL021C, strain ccr4, stronger effect = lower value 0.964 | locus YAL026C, strain drs2, stronger effect = lower value 0.934 | locus YAL030W, strain snc1, stronger effect = lower value 0.981 | locus YBL061C, strain skt5, stronger effect = lower value 0.976 | locus YBR009C, strain hhf1, stronger effect = lower value 0.958 | locus YBR021W, strain FUR4, stronger effect = lower value 0.914 | locus YBR023C, strain chs3, stronger effect = lower value 0.966 | locus YBR171W, strain sec66, stronger effect = lower value 0.999 | locus YBR229C, strain ROT2, stronger effect = lower value 0.977 | locus YBR231C, strain swc5, stronger effect = lower value 0.978 | locus YBR279W, strain paf1, stronger effect = lower value 0.956 | locus YCL011C, strain gbp2, stronger effect = lower value 0.935 | locus YCL016C, strain dcc1, stronger effect = lower value 0.936 | locus YCL029C, strain bik1, stronger effect = lower value 0.948 | locus YCL061C, strain MRC1, stronger effect = lower value 0.954 | locus YCL069W, strain vba3, stronger effect = lower value 0.977 | locus YCR088W, strain abp1, stronger effect = lower value 0.981 | locus YDL005C, strain med2, stronger effect = lower value 0.99 | locus YDL035C, strain GPR1, stronger effect = lower value 0.954 | locus YDL040C, strain nat1, stronger effect = lower value 0.993 | locus YDL074C, strain BRE1, stronger effect = lower value 0.946 | locus YDL101C, strain DUN1, stronger effect = lower value 0.965 | locus YDL134C, strain PPH21, stronger effect = lower value 0.909 | locus YDL185W, strain tfp1, stronger effect = lower value 0.961 | locus YDL192W, strain arf1, stronger effect = lower value 0.95 | locus YDR001C, strain nth1, stronger effect = lower value 0.973 | locus YDR069C, strain doa4, stronger effect = lower value 0.965 | locus YDR101C, strain arx1, stronger effect = lower value 0.961 | locus YDR137W, strain rgp1, stronger effect = lower value 0.977 | locus YDR150W, strain NUM1, stronger effect = lower value 0.98 | locus YDR159W, strain sac3, stronger effect = lower value 0.966 | locus YDR162C, strain NBP2, stronger effect = lower value 0.945 | locus YDR195W, strain ref2 1.01 | locus YDR297W, strain sur2, stronger effect = lower value 0.981 | locus YDR318W, strain mcm21, stronger effect = lower value 0.947 | locus YDR334W, strain swr1, stronger effect = lower value 0.949 | locus YDR335W, strain msn5, stronger effect = lower value 0.967 | locus YDR388W, stronger effect = lower value 0.986 | locus YDR392W, strain spt3, stronger effect = lower value 0.849 | locus YDR502C, strain sam2, stronger effect = lower value 0.98 | locus YEL003W, strain gim4, stronger effect = lower value 0.967 | locus YEL037C, strain rad23, stronger effect = lower value 0.962 | locus YEL061C, strain CIN8 (second series), stronger effect = lower value 0.974 | locus YEL061C, strain CIN8, stronger effect = lower value 0.976 | locus YER016W, strain bim1, stronger effect = lower value 0.964 | locus YER110C, stronger effect = lower value 0.989 | locus YER111C, strain swi4, stronger effect = lower value 0.949 | locus YER155C, strain BEM2 (second series), stronger effect = lower value 0.947 | locus YER155C, strain BEM2, stronger effect = lower value 0.992 | locus YER167W, strain BCK2, stronger effect = lower value 0.962 | locus YFR010W, strain ubp6, stronger effect = lower value 0.958 | locus YGL078C, strain dbp3, stronger effect = lower value 0.964 | locus YGL086W, strain mad1, stronger effect = lower value 0.964 | locus YGL167C, strain pmr1, stronger effect = lower value 0.971 | locus YGL173C, strain kem1, stronger effect = lower value 0.983 | locus YGL227W, strain vid30, stronger effect = lower value 0.997 | locus YGL240W, strain doc1, stronger effect = lower value 1.01 | locus YGL248W, strain PDE1, stronger effect = lower value 0.916 | locus YGL253W, strain hxk2, stronger effect = lower value 0.968 | locus YGR078C, strain PAC10, stronger effect = lower value 0.882 | locus YGR135W, strain pre9, stronger effect = lower value 0.94 | locus YGR229C, strain SMI1, stronger effect = lower value 0.957 | locus YGR252W, strain gcn5, stronger effect = lower value 0.967 | locus YHR013C, strain ard1, stronger effect = lower value 0.975 | locus YHR027C, strain rpn1, stronger effect = lower value 0.962 | locus YHR030C, strain SLT2, stronger effect = lower value 0.969 and 0.993 | locus YHR079C, strain IRE1 (second series), stronger effect = lower value 0.961 | locus YHR079C, strain IRE1, stronger effect = lower value 0.985 | locus YHR094C, strain hxt1, stronger effect = lower value 0.974 | locus YHR129C, strain ARP1, stronger effect = lower value 0.958 | locus YHR142W, strain chs7, stronger effect = lower value 0.981 | locus YHR200W, strain rpn10, stronger effect = lower value 0.952 | locus YIL066C, strain RNR3, stronger effect = lower value 0.915 | locus YIL073C, strain SPO22, stronger effect = lower value 0.952 | locus YIL125W, strain kgd1, stronger effect = lower value 0.98 | locus YIR030C, strain dcg1, stronger effect = lower value 0.98 | locus YJL092W, strain hpr5, stronger effect = lower value 0.966 | locus YJL095W, strain BCK1 (second series), stronger effect = lower value 0.976 | locus YJL095W, strain BCK1, stronger effect = lower value 0.898 and 0.992 | locus YJL115W, strain asf1, stronger effect = lower value 0.979 | locus YJL129C, strain trk1, stronger effect = lower value 1.01 | locus YJL134W, strain LCB3, stronger effect = lower value 0.98 | locus YJL154C, strain vps35, stronger effect = lower value 0.985 | locus YJL164C, strain tpk1, stronger effect = lower value 0.928 | locus YJL166W, strain qcr8, stronger effect = lower value 0.976 | locus YJL168C, strain set2, stronger effect = lower value 0.974 | locus YJL187C, strain SWE1 (second series), stronger effect = lower value 0.885 | locus YJR043C, strain POL32, stronger effect = lower value 0.879 | locus YJR066W, strain TOR1, stronger effect = lower value 0.951
